In PubChem BioAssay (EPA / NIEHS) one finds outcome and AC50 data, which are given here for ten molecules.

Records with an inconclusive call do not appear. The source made the active and inactive calls. Rule for the calls, unless noted: active = hit-call score of the fitted dose curve at least 0.9, where 1 is the maximum; inactive = score below 0.9.

Assay [1] has as its target Hepatocyte nuclear factor 4-alpha (Homo sapiens) (UniProt P41235). The experiment in a line: ATG_HNF4a_TRANS: Attagene TRANS-FACTORIAL HepG2 Assay for human Hepatocyte Nuclear Factor 4 alpha (HNF4a) (AID 2282982; active = hit-call score of the fitted dose curve at least 0.9, where 1 is the maximum). The settings on record: HepG2 HNF4a transactivation reporter, mRNA readout. The method in brief:
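In this trans-factorial format, a chimeric HNF4a-GAL4 fusion drives a GAL4-UAS reporter in transfected HepG2 liver cells. After 24 h treatment, reporter mRNA induction is measured by RT-PCR with capillary electrophoresis, relative to DMSO.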

Assay [2] concerns the target Nuclear receptor subfamily 4 group A member 2 (Homo sapiens) (UniProt P43354). The experiment in a line: ATG_NURR1_TRANS: Attagene TRANS-FACTORIAL HepG2 Assay for human Nuclear Receptor Related Protein 1 (NURR1) (AID 2282985; active = hit-call score of the fitted dose curve at least 0.9, where 1 is the maximum). Particulars: HepG2 Attagene TRANS reporter, mRNA readout. The method in brief:
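Chimeric NR-Gal4 fusion activity measured in HepG2 after 24 h treatment. Reporter transcripts detected by RT-PCR and capillary electrophoresis fluorescence; positive-direction curve fitting against DMSO.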

The target in assay [3] is Transcriptional activator Myb (Homo sapiens) (UniProt P10242). As to the kind of experiment: ATG_Myb_CIS: Attagene CIS-FACTORIAL HepG2 Assay for human Myeloblastosis (Myb) Proto-Oncogene Transcription Factor (AID 2282986). The settings on record: HepG2 Attagene CIS-FACTORIAL Myb reporter transcription; actives raise or lower the signal. The method in brief:
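Transiently transfected HepG2 cells, treated 24 h. Reporter mRNA quantified by RT-PCR/capillary electrophoresis; bidirectional fit relative to DMSO.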

Assay [4] has as its target Nuclear respiratory factor 1 (Homo sapiens) (UniProt Q16656). The experiment in a line: ATG_NRF1_CIS: Attagene CIS-FACTORIAL HepG2 Assay for human Nuclear Respiratory Factor 1 (NRF1) Orphan Gene (AID 2282987). The settings on record: HepG2 NRF1 cis-element reporter, Attagene multiplex; actives raise or lower the signal. The method in brief:
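Cells (HepG2, transient MRTU transfection) are exposed to compound for 24 h, then RNA isolated and reporter mRNA amplified and fluorescently labelled. Fragments are separated by capillary electrophoresis; signal change is fitted bidirectionally relative to DMSO.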

A short description of assay [5]: ATG_NFI_CIS: Attagene CIS-FACTORIAL HepG2 Assay for human Nuclear Factor I (NFI) (AID 2282989). Particulars: HepG2 cis-regulatory reporter, NFI response element transcription; actives raise or lower the signal. The method in brief: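 Transfected HepG2 liver cells, exposed 24 h, supplied total RNA for oligo(dT) reverse transcription and reporter-specific PCR. Labelled, HpaI-cut fragments were sized by capillary electrophoresis; DMSO set the baseline for bidirectional fitting.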

Assay [6] concerns the target Myc proto-oncogene protein (Homo sapiens) (UniProt P01106). As to the kind of experiment: ATG_Myc_CIS: Attagene CIS-FACTORIAL HepG2 Assay for human Myelocytomatosis (Myc) Proto-Oncogene Transcription Factor (AID 2282990). The settings on record: HepG2, Attagene cis-reporter transcription factor activity; actives raise or lower the signal. The procedure, abridged: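 HepG2 cells transiently transfected with multiple cis-promoter-driven reporter transcription units, so endogenous TF activity is read. After 24 h compound exposure, reporter mRNA was quantified by RT-PCR, 6-FAM labelling, HpaI digestion and capillary electrophoresis; bidirectional fit versus DMSO.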

The nature of assay [7]: ATG_NRF2_ARE_CIS: Attagene CIS-FACTORIAL HepG2 Assay for human Nuclear Factor Erythroid 2 Related Factor 2 (NFR2) response to Antioxidant Response Elements (ARE) (AID 2282992).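 For AC50: reporter mRNA level measured by RT-PCR and capillary electrophoresis fluorescence.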 The settings on record: HepG2 Attagene ARE/NRF2 reporter, transcription factor activity; actives raise or lower the signal. The procedure, abridged: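 Using transiently transfected HepG2 cells exposed for 24 h, reporter mRNA levels were determined by RT-PCR with fluorescent primer extension and capillary electrophoresis, analysed for gain or loss of signal against DMSO.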

Assay [8] concerns the target Cellular tumor antigen p53 (Homo sapiens) (UniProt P04637). As to the kind of experiment: ATG_p53_CIS: Attagene CIS-FACTORIAL HepG2 Assay for human p53 Transcription Factor (AID 2282994). Particulars: HepG2 p53 cis-element reporter, Attagene mRNA; actives raise or lower the signal. The procedure, abridged: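 In HepG2 cells, reporter transcription units under cis-regulatory promoters were transiently introduced. Following 24 h treatment, RNA was processed to labelled, digested cDNA fragments read by capillary electrophoresis; fitting was bidirectional versus DMSO.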

A short description of assay [9]: BSK_3C_TissueFactor: BioMAP Diversity Plus: 3C Assay for Tissue Factor Biomarker Activity (AID 2282997). The settings on record: BioMAP 3C HUVEC, tissue factor biomarker readout; actives raise or lower the signal. The procedure, abridged:
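Tissue Factor measured by ELISA, 24 h after treatment of primary HUVEC in the BioMAP 3C setting.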

Assay [10] is described as follows: BSK_3C_uPAR: BioMAP Diversity Plus: 3C Assay for Urokinase-type plasminogen activator receptor (uPAR) Biomarker Activity (AID 2282998). Particulars: BioMAP 3C HUVEC, uPAR biomarker ELISA; actives raise or lower the signal. The method in brief: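 In this endothelial cell-based assay, human umbilical vein primary cells were treated with chemicals and harvested at 24 h. uPAR was quantified using ELISA, with gains or losses fitted relative to DMSO controls.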
In general terms: In an ELISA, binding on a coated surface is turned into a signal by an enzyme label.

Assay [11] deals with Oxysterols receptor LXR-alpha (Homo sapiens) (UniProt Q13133). As to the kind of experiment: ATG_LXRa_TRANS: Attagene TRANS-FACTORIAL HepG2 Assay for human Liver X Receptor alpha (LXRa) (AID 2282980; active = hit-call score of the fitted dose curve at least 0.9, where 1 is the maximum). The settings on record: HepG2 Attagene TRANS reporter, LXRa transactivation. The method in brief:
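HepG2 cells transiently transfected with GAL4-UAS reporter units for chimeric NR-Gal4 proteins, exposed to chemicals for 24 h. Reporter mRNA quantified by RT-PCR and capillary electrophoresis; gain of signal fitted relative to DMSO.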

Assay [12] can be described thus: ATG_M_06_TRANS: Attagene TRANS-FACTORIAL HepG2 Assay for M06 Transcription Factor (Internal Marker) (AID 2282983; active = hit-call score of the fitted dose curve at least 0.9, where 1 is the maximum). The settings on record: HepG2 Attagene TRANS M06 internal marker reporter. The method in brief: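 mRNA levels of a reporter transcript, quantified as FAM fluorescence on capillary electrophoresis, served as readout. HepG2 cells expressing exogenous GAL4-chimera reporter constructs were exposed for 24 h. Gain of signal over DMSO was evaluated.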

Assay [13] in a line: ATG_M_32_TRANS: Attagene TRANS-FACTORIAL HepG2 Assay for M32 Transcription Factor (Internal Marker) (AID 2282984; active = hit-call score of the fitted dose curve at least 0.9, where 1 is the maximum;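 note: transcript level of a background control reporter unit measured by RT-PCR and capillary electrophoresis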). The settings on record: HepG2 Attagene TRANS M32 internal marker reporter. The method in brief:
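After 24 h dosing of transfected HepG2 cells, total RNA was reverse-transcribed, reporter sequences PCR-amplified, 6-FAM labelled by primer extension and HpaI-digested before capillary electrophoresis. Signal increase over DMSO was fitted.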

Assay [14] is described as follows: ATG_NF_kB_CIS: Attagene CIS-FACTORIAL HepG2 Assay for human Nuclear Factor Kappa B (NF-kB) (AID 2282991). Particulars: HepG2 Attagene cis-factorial NF-kB reporter mRNA; actives raise or lower the signal. The method in brief:
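Measures mRNA induction of an NF-kB-responsive cis-element reporter in HepG2 cells transfected with multiple reporter units, sampled 24 h post-dosing; quantified by fluorescence after RT-PCR and capillary electrophoresis, fitted for activation or inhibition against DMSO.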

Assay [15] in a line: ATG_Oct_MLP_CIS: Attagene CIS-FACTORIAL HepG2 Assay for human Octamer-Binding Transcription Factor (Oct) (AID 2282993). Particulars: HepG2 Attagene cis-factorial Oct reporter, mRNA; actives raise or lower the signal. The method in brief:
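Using HepG2 cells bearing transfected cis-reporter constructs, mRNA induction was read after 24 h by fluorescent RT-PCR and capillary electrophoresis, with DMSO defining baseline for gain- or loss-of-signal fits.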

In assay [16] the target is Oxysterols receptor LXR-beta (Homo sapiens) (UniProt P55055). As to the kind of experiment: ATG_LXRb_TRANS: Attagene TRANS-FACTORIAL HepG2 Assay for human Liver X Receptor beta (LXRb) (AID 2282981; active = hit-call score of the fitted dose curve at least 0.9, where 1 is the maximum). Particulars: HepG2 Attagene TRANS GAL4-LXRb reporter, mRNA. The procedure, abridged: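 Measures induction of a Gal4-driven reporter transcript in HepG2 cells expressing an exogenous LXRb-Gal4 fusion. Cells are exposed to compound for 24 h before RNA isolation and RT-PCR with capillary electrophoresis detection.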

The nature of assay [17]: BSK_3C_VCAM1: BioMAP Diversity Plus: 3C Assay for Vascular cell adhesion molecule 1 (VCAM1) Biomarker Activity (AID 2282999). Particulars: BioMAP 3C HUVEC, VCAM1 ELISA, cytokine-stimulated; actives raise or lower the signal. The procedure, abridged:
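Vascular primary endothelium (human umbilical vein) was exposed to chemicals and assayed 24 h later. VCAM-1 levels came from ELISA, with DMSO serving as baseline for bidirectional fitting.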

As a reminder, the AC50 is the concentration giving half of the maximal activity seen.

Chain of Myc proto-oncogene protein (Homo sapiens) (P01106 whole entry, looked up): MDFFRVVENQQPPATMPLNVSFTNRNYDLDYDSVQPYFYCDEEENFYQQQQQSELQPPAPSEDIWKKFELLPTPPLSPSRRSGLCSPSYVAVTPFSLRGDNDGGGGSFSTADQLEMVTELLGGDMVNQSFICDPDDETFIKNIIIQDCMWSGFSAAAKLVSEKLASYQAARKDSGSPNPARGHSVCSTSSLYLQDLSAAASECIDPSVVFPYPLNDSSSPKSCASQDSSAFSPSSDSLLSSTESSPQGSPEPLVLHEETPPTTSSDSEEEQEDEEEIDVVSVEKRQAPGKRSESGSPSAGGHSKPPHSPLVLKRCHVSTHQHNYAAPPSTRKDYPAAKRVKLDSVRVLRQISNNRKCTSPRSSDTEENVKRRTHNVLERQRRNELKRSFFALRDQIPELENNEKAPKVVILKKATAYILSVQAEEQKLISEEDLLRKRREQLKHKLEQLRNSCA
Chain of Nuclear respiratory factor 1 (Homo sapiens) (Q16656 whole entry, looked up, the tested form may be a part): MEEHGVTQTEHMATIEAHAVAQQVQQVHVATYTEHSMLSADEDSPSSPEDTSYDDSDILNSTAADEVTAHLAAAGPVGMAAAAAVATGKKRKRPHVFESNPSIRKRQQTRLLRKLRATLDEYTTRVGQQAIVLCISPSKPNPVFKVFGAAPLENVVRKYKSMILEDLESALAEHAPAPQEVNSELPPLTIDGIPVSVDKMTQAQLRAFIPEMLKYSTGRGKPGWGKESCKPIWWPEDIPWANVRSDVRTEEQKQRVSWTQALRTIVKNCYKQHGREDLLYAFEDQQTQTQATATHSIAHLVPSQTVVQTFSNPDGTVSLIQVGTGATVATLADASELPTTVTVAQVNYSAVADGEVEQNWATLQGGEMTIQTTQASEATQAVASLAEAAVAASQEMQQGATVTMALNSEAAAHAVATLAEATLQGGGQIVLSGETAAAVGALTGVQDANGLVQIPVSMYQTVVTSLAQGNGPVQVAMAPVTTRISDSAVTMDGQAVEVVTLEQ
Chain of Hepatocyte nuclear factor 4-alpha (Homo sapiens) (P41235 whole entry, looked up, the tested form may be a part): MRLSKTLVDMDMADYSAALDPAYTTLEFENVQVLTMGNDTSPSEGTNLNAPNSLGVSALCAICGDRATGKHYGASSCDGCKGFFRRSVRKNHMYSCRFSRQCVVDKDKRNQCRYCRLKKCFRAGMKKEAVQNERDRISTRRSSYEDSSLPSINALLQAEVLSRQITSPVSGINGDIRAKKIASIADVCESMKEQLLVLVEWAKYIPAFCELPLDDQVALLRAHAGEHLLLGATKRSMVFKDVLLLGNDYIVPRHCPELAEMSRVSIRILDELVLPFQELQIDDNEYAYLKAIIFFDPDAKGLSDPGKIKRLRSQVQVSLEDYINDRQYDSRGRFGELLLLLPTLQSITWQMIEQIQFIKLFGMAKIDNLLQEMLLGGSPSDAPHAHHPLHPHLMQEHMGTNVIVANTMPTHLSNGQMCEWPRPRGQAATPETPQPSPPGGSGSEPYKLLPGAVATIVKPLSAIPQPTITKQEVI
Chain of Transcriptional activator Myb (Homo sapiens) (P10242 whole entry, looked up): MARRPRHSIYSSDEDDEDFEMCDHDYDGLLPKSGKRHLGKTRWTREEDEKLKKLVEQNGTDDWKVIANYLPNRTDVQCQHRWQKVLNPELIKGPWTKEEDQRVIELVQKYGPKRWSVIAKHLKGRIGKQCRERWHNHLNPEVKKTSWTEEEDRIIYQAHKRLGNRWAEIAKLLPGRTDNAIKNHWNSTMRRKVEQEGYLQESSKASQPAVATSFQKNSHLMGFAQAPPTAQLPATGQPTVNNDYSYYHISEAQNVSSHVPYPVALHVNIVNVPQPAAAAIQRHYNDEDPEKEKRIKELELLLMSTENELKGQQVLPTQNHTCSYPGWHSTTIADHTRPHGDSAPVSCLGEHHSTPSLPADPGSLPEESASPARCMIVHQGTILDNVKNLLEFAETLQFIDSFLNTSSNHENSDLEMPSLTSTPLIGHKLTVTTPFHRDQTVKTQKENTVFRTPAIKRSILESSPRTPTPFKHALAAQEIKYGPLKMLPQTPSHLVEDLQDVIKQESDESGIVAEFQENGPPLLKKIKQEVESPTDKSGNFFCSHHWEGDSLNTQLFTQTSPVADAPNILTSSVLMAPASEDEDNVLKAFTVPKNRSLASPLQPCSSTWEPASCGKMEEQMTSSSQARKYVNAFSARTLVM
Chain of Oxysterols receptor LXR-beta (Homo sapiens) (P55055 whole entry, looked up, the tested form may be a part): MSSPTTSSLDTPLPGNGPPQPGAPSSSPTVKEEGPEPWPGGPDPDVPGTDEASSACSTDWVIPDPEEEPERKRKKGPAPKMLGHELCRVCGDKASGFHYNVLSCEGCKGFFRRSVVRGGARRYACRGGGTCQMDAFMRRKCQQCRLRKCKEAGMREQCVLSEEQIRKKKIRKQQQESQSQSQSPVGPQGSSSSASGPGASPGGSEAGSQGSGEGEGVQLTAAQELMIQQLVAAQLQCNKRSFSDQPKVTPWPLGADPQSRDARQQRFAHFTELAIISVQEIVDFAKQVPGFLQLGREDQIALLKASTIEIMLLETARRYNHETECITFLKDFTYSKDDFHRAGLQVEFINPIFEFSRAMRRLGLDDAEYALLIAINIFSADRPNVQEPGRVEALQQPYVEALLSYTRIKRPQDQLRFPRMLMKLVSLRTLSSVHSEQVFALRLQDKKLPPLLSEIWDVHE
Chain of Cellular tumor antigen p53 (Homo sapiens) (P04637 whole entry, looked up, the tested form may be a part): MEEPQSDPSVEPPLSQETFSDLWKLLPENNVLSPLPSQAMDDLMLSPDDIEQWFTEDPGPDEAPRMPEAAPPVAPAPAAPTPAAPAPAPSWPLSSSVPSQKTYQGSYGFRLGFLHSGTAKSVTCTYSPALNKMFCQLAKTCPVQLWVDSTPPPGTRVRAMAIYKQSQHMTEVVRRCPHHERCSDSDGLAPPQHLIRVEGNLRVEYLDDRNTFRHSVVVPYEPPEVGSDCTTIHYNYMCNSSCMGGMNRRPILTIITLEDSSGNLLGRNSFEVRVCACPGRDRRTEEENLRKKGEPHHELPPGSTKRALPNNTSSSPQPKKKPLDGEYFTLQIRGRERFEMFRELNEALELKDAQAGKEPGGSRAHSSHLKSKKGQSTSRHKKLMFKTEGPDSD
Chain of Nuclear receptor subfamily 4 group A member 2 (Homo sapiens) (P43354 whole entry, looked up, the tested form may be a part): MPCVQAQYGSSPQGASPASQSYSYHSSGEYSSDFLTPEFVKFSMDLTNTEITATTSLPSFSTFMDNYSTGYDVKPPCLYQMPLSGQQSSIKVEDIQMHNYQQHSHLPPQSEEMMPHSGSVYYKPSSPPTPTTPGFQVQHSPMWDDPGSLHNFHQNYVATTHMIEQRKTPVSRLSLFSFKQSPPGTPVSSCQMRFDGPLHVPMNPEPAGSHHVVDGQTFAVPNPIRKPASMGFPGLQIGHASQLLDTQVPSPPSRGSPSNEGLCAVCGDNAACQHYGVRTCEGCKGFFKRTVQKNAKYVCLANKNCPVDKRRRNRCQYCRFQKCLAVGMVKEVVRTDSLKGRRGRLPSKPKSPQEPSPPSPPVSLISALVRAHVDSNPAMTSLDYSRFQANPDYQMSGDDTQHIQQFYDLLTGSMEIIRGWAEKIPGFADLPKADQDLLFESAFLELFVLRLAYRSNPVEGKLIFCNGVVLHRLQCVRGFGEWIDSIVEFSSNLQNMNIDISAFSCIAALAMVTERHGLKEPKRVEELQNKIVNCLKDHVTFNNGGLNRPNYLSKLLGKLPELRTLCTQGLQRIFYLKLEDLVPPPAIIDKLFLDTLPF
Chain of Oxysterols receptor LXR-alpha (Homo sapiens) (Q13133 whole entry, looked up, the tested form may be a part): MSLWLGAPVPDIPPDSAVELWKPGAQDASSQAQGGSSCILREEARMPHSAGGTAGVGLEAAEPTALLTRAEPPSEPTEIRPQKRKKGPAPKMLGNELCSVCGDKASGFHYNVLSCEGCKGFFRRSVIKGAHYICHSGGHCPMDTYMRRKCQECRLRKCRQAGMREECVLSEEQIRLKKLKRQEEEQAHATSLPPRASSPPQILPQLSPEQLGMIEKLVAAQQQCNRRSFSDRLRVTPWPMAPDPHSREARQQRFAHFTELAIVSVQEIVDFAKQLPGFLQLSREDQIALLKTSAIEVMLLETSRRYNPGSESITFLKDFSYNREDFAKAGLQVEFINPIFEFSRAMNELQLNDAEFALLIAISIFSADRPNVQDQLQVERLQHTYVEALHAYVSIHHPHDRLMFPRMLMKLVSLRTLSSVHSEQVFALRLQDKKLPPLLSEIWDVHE

Take `Nc1ccc(C(=O)O)cc1`: the outcome in assay [1], in assay [2], in assay [3], in [4], in assay [5] and in assay [6] was inactive. For the same molecule, the outcome in [7], in assay [8], in assay [9] and in [10] was inactive.

For `Nc1ccc(Cl)c(N)c1`, the outcome in assay [11], in assay [12], in assay [13], in [2], in assay [3] and in [4] was inactive. The molecule was called inactive in assay [5], in assay [6], in assay [14], in [7] and in assay [15].

`CC=C(C)C(C)=O`: the molecule was classed as inactive in [16], in [12], in assay [3], in assay [4], in [5] and in assay [6]. Further, the call in assay [14], in [7], in [15], in assay [9], in [10] and in assay [17] was inactive. Besides, the concentration at half-maximal activity (AC50) in assay [2] was 44.7 µM (active).

Turning to `C[Si](C)(C)N[Si](C)(C)C`, the molecule was called inactive in assay [1], in assay [12], in [3], in assay [4], in [5] and in assay [6]. Besides, the call in assay [7] and in [8] was inactive.

With `CCCCCCO`, the result in assay [16], in [1], in assay [3], in assay [4], in assay [5] and in [6] was inactive. Moreover, the outcome in assay [14], in assay [15] and in assay [8] was inactive.

Regarding `O=C(O)C1CCC(C(=O)O)CC1` (stereo unspecified), the outcome in assay [2], in [3], in [4], in assay [5], in assay [6] and in assay [15] was inactive. For the same molecule, in [8], the outcome was inactive.

Turning to `CC=C(C)C=CC=C(C)C`, the molecule was classed as inactive in assay [11], in assay [1], in [3], in [4], in assay [5] and in assay [6]. Further, the molecule was called inactive in assay [14], in assay [15], in assay [8] and in [10]. Further, the concentration at half-maximal activity (AC50) in assay [7] is 26.8 µM (active); in assay [9], 20 µM (active).

On to `O=C(Oc1ccccc1)c1ccccc1O`, for which the molecule was classed as inactive in [16], in [2], in [3], in assay [4], in assay [5] and in assay [6]. Besides, the call in [7] and in [15] was inactive.

Take `CN(C)Cc1cc(CN(C)C)c(O)c(CN(C)C)c1`: the outcome in [1], in [12], in [2], in assay [3], in [4] and in [5] was inactive. In addition, the molecule was called inactive in [6], in [14], in assay [7], in assay [15] and in [8].

Take `C=CC(=O)OCC(C)OCC(C)OCC(C)OC(=O)C=C` (stereo unspecified): the call in assay [16], in assay [1], in assay [12], in [4], in assay [5] and in assay [6] was inactive. Further, the AC50 in [3] is 65.2 µM (active); in assay [7], 25.6 µM (active); in assay [15], 29.5 µM (active); in [8], 145 µM (active); in assay [9] it was 11.6 µM (active); in [10], 24.6 µM (active).
